Data from PubChem BioAssay AID2283123 (EPA ToxCast).
Records with an inconclusive call do not appear. The source made the active and inactive calls. How the source made its calls: active means hit-call score of the fitted dose curve at least 0.9, where 1 is the maximum; inconclusive means response in the unintended direction; inactive means score below 0.9.

These molecules were tested against rat CYP2E1, Cyp2e1 (gene 25086) (UniProt P05182) (assay: NVS_ADME_rCYP2E1: NovaScreen (NVS) CYP450-related Enzyme Activity (ADME) Assay for rat CYP2E1).
Chain of rat CYP2E1, Cyp2e1 (gene 25086) (P05182 whole entry, looked up): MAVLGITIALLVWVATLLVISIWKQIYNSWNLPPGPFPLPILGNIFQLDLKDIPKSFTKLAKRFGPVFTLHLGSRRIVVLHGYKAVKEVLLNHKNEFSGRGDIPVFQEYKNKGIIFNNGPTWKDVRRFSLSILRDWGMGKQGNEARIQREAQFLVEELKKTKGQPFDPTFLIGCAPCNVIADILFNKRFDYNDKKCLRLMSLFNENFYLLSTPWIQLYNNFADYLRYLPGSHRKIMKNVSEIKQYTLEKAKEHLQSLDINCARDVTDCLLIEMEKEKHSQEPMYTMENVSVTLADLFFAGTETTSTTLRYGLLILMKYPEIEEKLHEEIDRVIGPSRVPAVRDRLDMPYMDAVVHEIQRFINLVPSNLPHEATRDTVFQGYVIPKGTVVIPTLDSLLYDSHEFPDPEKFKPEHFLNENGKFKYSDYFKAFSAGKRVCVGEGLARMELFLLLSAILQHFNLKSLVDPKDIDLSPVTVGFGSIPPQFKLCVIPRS
Method: NVS_ADME_rCYP2E1 is a biochemical, single-readout assay that uses extracted gene-proteins in a cell-free assay. Measurements were taken 1 hour after chemical dosing in a 96-well plate.NVS_ADME_rCYP2E1 is one of one assay component(s) measured or calculated from the NVS_ADME_rCYP2E1 assay. It is designed to make measurements of enzyme activity, a form of enzyme reporter, as detected with fluorescence intensity signals by Fluorescence technology.Data from the assay component NVS_ADME_rCYP2E1 was analyzed into 1 assay endpoint. This assay endpoint, NVS_ADME_rCYP2E1, was analyzed in the positive analysis fitting direction relative to Acetonitrile as the negative control and baseline of activity. Using a type of enzyme reporter, loss-of-signal activity can be used to understand changes in the enzymatic activity as they relate to the gene Cyp2e1. Furthermore, this assay endpoint can be referred to as a primary readout, because this assay has produced multiple assay endpoints where this one serves a enzymatic activity function. To generalize the intended target to other relatable targets, this assay endpoint is annotated to the cyp intended target family, where the subfamily is xenobiotic metabolism.
Binding assays used specific radioligands (tritiated, iodinated) with non-radioactive competitive displacement ligands in agonist or antagonist protocols (as indicated) and various reference compounds and inhibitors to titrate specific binding to receptors and transporters. Most enzyme assays (CYPs, kinases, phosphatases, proteases, HDACs) used recombinant protein and specific substrates (fluorescence mostly, some colorimetric and radioactive) and inhibitors, followed by a biochemical separation of substrate and product. All assays for the biochemical HTS were initially run in duplicate at a single concentration (10 uM for CYP450 assays and 25 uM for all others). Assay-chemical combinations meeting a pre-defined threshold (e.g., 30% inhibition and other criteria defined below) were then run in singleton concentration-response format with maximum concentration of 20 uM for CYPs and 50 uM for all others. Each assay was run with positive and negative controls, and concurrent controls on every plate. The follow-up (secondary) screen tested active chemical-pairs in concentration series, as well as a few additional assays not tested in the primary screen, some selected negative inactives, and several cases re-run in the concentration series for confirmatory purposes.
`S=C(S)NCCNC(=S)S.[Mn+2].[S-]C([S-])=NCCN=C([S-])[S-].[Zn+2]` was tested, and the outcome was “inactive”. In the case of `N#CSCSc1nc2ccccc2s1`, the AC50 is reported as 10 µM (active). With `C#CCOC(=O)[C@@H](C)Oc1ccc(Oc2ncc(Cl)cc2F)cc1` the AC50 was 1.6 µM (active). For `S=C([S-])NCCNC(=S)[S-].[Mn+2]`, the outcome was “inactive”.
